# Assay results taken from PubChem BioAssay.
# Results filed as inconclusive are left out. Activity calls are given as the source filed them.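 How the source made its calls, unless noted: active means growth inhibition above 25% in both replicates, a cutoff set 3 SD above the mean; inconclusive means above 25% in only one replicate; inactive means the rest.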
# Assays:
# [1] = molecular target: Pantothenate synthetase (Mycobacterium tuberculosis (strain ATCC 25618 / H37Rv)) (UniProt P9WIL5); experiment: Recombinant Mtb pantothenate synthetase (PanC) inhibitors, coupled enzyme, confirmatory (AID 375; call rule not given here;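 further: 0% = full reaction with vehicle and 100% = no enzyme background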); settings: coupled enzyme assay; at 10 µM, stronger effect = higher value
# [2] = reducers of endogenous Her2 protein level, primary screen, SKBR3 breast tumor cells, AlphaScreen, ATP viability (AID 461;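 active means Her2 level under about 52% in both replicate screens, with viability over 70% of control, limit read from the data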;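 on Her2 level: lower value means less Her2 protein in the cells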;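 on viability: percent of carrier control wells set as 100% viability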); settings: 18-24 h, measured here: SKBR3 viability, ATP luminescence, at 10 µM
# [3] = molecular target: Receptor tyrosine-protein kinase erbB-2 (Homo sapiens) (UniProt P04626); experiment: as above; settings: 18-24 h, at 10 µM, stronger effect = lower value
# [4] = SK-BR-3 cell growth inhibitors, pilot screen, 24 h, human (AID 572;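 active means viability at or below 10% of carrier control in both of two separate runs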;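 further: compound exposure lasted between 18 and 24 h rather than exactly 24 h; 100% = carrier-treated control wells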); settings: SK-BR-3 viability, CellTiter-Glo luminescence, at 10 µM, stronger effect = lower value
# [5] = HUVEC growth inhibition – cell-based, human, primary screen (AID 575;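 active means viability at or below 30% in both replicate assays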;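 further: 100% = median of untreated cell wells with 0.1% DMSO on each plate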); settings: HUVEC proliferation, CellTiter-Glo luminescence, 72 h; at 10 µM; stronger effect = lower value
# [6] = growth inhibitors of H69AR lung tumor, primary screen, human, duplicate replicates (AID 580;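 active means viability at or under a set limit in both replicates, limit being median viability minus 3 SD, cut at about 48% in these data, passing the limit was not always enough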;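 further: 100% = mean luminescence of untreated wells and 0% = no signal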); settings: H69AR lung tumor cells viability, ATP luminescence, 72 h; at 10 µM; stronger effect = lower value
# [7] = reversal of MRP1-mediated doxorubicin resistance, pilot screen, H69AR cells, doxorubicin co-treatment (AID 601;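 active means viability loss from added drug above about 55%, and viability with drug at most 40%, in both replicates, limit read from the data, passing the limit was not always enough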); settings: CellTiter-Glo, 72 h, at 10 µM; for differential viability (reversal): stronger effect = higher value
# [8] = 384-well plate pilot, post-Golgi transport modulator project, inhibition of yeast transport mutant growth (AID 636; in the data active means inhibition above about 31%); settings: absorbance 615 nm, about 18 h, stronger effect = higher value
# [9] = growth suppression of yeast trafficking mutant, preliminary HTS, modulators of trafficking downstream of Golgi apparatus project, 1536-format plate, OD 615 nm (AID 637; in the data active means inhibition above about 30%); settings: yeast transport mutant growth, absorbance 615 nm, 18 h; stronger effect = higher value
# [10] = OD615 S. cerevisiae growth inhibition, permissive medium, pilot counter-assay, permissive growth control for S. cerevisiae lifespan shortening project (AID 705); settings: OD615, 24 h, at 10 µM, stronger effect = higher value
# [11] = Restrictive medium S. cerevisiae growth inhibition, OD615, pilot screen of yeast lifespan reduction project, restrictive growth control (AID 706;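 active means growth inhibition above a set limit, 3 SD over mean compound inhibition, in both replicates, cut at about 43% in these data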;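 further: modified DeaD lifespan yeast strain shifted to restrictive glucose medium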); settings: OD615, 48 h, at 10 µM, stronger effect = higher value
# [12] = viability gain of MRP-1-high H69AR cells under doxorubicin, pilot screen, MRP-1 activator project, CellTiter-Glo, duplicate (AID 807;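 active means viability increase at or above a cutoff of the median across tested compounds plus 3 SD, cut at about 8.5% in these data, passing the limit was not always enough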;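 further: compound pretreatment 18-22 h then 72 h combined with doxorubicin; 0% = doxorubicin alone and 100% = vehicle without doxorubicin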); settings: H69AR viability with doxorubicin, CellTiter-Glo luminescence; at 10 µM; stronger effect = higher value
# [13] = growth suppression of beta-catenin knockout HCT116, pilot screen, human colon tumor cells (AID 823;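 active means cell viability at or below a set limit in both duplicate runs, the limit being the all-compound median minus 4 SD, cut at about 23% in these data, passing the limit was not always enough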;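 further: 0% = wells killed by 20 µM Hyamine and 100% = untreated DMSO cell wells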); settings: CellTiter-Glo, 60 h, at 10 µM, stronger effect = lower value
# [14] = growth suppression of PTEN-deleted HCT116, pilot screen, cell-based, HCT116 clonal line, CellTiter-Glo (AID 824;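 active means viability at or below 27.92% in each of two runs, the all-compound median minus 4 SD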;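 further: 0% = 20 µM Hyamine control and 100% = vehicle cell control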); settings: 60 h, at 10 µM, stronger effect = lower value
# [15] = inhibitors of the yeast RAM network, pilot screen, dse1pr::URA3 reporter, 5-FOA selection (AID 869;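 active means inhibition over a set limit, the all-compound mean plus 3 SD, in both replicate runs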;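 further: 0% = DMSO wells with no growth and 100% = 10 µM 1-NA-PP1 with full growth; RAM network block rescues cells from 5-FOA so hits raise OD615 growth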); settings: S. cerevisiae dse1pr::URA3 5-FOA growth, OD615, 2 d, at 10 µM, stronger effect = higher value
# [16] = RAM signaling pathway blockade in yeast – S. cerevisiae, Pdr1DBD-CYC8 efflux-inhibited sensitized strain, primary screen (AID 1298;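 active means RAM network inhibition above 8.4% in each of two replicates, 3 SD over the compound average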;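 further: 0% = DMSO untreated cells without growth and 100% = 10 µM 1-NA-PP1 full growth; higher means more yeast growth rescued from 5-FOA killing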); settings: S. cerevisiae cbk1-as DSE1-URA3 strain, 5-FOA growth OD615, 2 d; at 50 µM; stronger effect = higher value
# [17] = H69AR cells + 2 uM doxorubicin, measured here: viability with 2 uM doxorubicin, stronger effect = lower value
# [18] = H69AR cells, compound alone cytotoxicity
# Sequence of Pantothenate synthetase (Mycobacterium tuberculosis (strain ATCC 25618 / H37Rv)) (P9WIL5 whole entry, looked up): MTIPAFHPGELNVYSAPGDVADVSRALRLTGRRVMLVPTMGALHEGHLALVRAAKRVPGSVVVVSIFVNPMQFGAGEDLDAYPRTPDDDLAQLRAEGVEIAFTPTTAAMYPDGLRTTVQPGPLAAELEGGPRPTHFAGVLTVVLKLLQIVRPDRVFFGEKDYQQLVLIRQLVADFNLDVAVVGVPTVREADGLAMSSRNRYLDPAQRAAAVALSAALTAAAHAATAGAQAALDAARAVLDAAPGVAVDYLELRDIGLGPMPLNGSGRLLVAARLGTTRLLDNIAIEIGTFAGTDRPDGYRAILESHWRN
# Sequence of Receptor tyrosine-protein kinase erbB-2 (Homo sapiens) (P04626 whole entry, looked up): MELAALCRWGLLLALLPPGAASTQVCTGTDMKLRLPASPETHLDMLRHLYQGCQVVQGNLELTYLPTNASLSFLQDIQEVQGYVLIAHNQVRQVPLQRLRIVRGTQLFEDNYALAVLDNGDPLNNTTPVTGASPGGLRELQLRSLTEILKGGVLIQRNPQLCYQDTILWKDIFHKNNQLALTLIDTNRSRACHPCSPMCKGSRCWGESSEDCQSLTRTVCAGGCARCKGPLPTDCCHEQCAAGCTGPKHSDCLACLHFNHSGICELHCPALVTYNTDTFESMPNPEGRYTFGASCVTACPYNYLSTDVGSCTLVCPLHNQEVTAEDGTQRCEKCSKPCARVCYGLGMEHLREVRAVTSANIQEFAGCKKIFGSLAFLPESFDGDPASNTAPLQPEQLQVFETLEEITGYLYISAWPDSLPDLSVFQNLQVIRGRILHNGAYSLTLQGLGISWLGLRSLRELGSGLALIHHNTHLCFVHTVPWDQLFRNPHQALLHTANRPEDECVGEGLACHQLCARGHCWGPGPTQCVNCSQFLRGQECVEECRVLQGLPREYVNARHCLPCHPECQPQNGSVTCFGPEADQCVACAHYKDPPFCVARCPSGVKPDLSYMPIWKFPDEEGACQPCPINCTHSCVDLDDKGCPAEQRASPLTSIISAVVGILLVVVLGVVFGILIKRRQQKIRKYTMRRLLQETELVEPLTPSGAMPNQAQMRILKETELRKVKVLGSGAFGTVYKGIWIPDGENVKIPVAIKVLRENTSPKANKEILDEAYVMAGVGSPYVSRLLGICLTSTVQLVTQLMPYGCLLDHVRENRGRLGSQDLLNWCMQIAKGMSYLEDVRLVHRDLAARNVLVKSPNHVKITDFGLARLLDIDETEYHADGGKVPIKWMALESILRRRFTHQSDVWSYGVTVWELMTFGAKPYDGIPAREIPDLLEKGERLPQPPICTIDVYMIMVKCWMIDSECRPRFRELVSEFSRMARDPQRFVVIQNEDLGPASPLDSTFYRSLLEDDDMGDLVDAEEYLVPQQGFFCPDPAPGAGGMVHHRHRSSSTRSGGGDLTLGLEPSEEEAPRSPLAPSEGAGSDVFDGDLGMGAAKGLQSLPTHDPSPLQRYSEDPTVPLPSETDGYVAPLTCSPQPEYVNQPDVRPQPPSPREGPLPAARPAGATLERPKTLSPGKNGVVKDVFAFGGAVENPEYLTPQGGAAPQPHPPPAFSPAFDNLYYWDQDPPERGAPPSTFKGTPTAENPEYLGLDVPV
SMILES,inhibition [1],viability [2] [%],Her2 level [3],viability [4],viability [5],viability [6],differential viability (reversal) ([7]; H69AR cells + 2 uM doxorubicin),"viability [7, 17] [%]","viability [7, 18] [%]",inhibition [8],inhibition [9],growth inhibition [10],growth inhibition [11],viability increase [12],viability [13],viability [14],inhibition [15],RAM network inhibition [16]
CN1CCN(c2nc3ccccc3c(=O)n2-c2ccccc2)CC1,0% (inactive),98.5,104% (inactive),98.5% (inactive),79.9% (inactive),86.3% (inactive),-3.29% (inactive),89.6,86.3,0.64% (inactive),-1.17% (inactive),-13.4% (inactive),-1.59% (inactive),-2.67% (inactive),98.1% (inactive),99.3% (inactive),2.02% (inactive),1.34% (inactive)
COc1ccccc1/C=C1/C(=N/O)C2CCN1CC2,0% (inactive),104,102% (inactive),104% (inactive),109% (inactive),104% (inactive),8.7% (inactive),95,104,-2.34% (inactive),0% (inactive),-14.3% (inactive),-13.2% (inactive),-1.4% (inactive),99.8% (inactive),99.4% (inactive),0.7% (inactive),6.29% (inactive)
CC(C)NS(=O)(=O)c1ccc(OCC(=O)N2CCN(C)CC2)cc1,–,–,–,–,–,–,–,–,–,–,–,-11.8% (inactive),-2.15% (inactive),-0.3% (inactive),96.3% (inactive),102% (inactive),1.13% (inactive),3.6% (inactive)
O=C(c1cccs1)C1CN2CCC1CC2 (centres undefined),0% (inactive),89.5,122% (inactive),89.5% (inactive),94.3% (inactive),106% (inactive),13.5% (inactive),92.8,106,0.65% (inactive),-4.33% (inactive),-13.4% (inactive),-12.2% (inactive),-0.68% (inactive),97.3% (inactive),103% (inactive),0.375% (inactive),5.95% (inactive)
CCCC(C)C1C(C#N)=C(N)Oc2c1c(=O)oc1ccccc21 (centres undefined),4% (inactive),116,106% (inactive),116% (inactive),66.8% (inactive),67.7% (inactive),-11.5% (inactive),79.2,67.7,-2.21% (inactive),-0.33% (inactive),-16.8% (inactive),-20.1% (inactive),-5.21% (inactive),91.6% (inactive),97% (inactive),3.74% (inactive),8.16% (inactive)
NC(=O)CN1CC(c2ccccc2)CC1=O (centres undefined),–,–,–,–,–,–,–,–,–,–,–,-5.56% (inactive),-19.9% (inactive),-0.3% (inactive),105% (inactive),98% (inactive),0.295% (inactive),4.63% (inactive)
Cc1nc2ccccc2c(=O)n1-c1ccc(F)cc1,0% (inactive),104,90% (inactive),104% (inactive),93.6% (inactive),96.1% (inactive),11.5% (inactive),84.6,96.1,-5.32% (inactive),1.5% (inactive),-2.1% (inactive),4.13% (inactive),-0.87% (inactive),97.7% (inactive),100% (inactive),1.44% (inactive),1.29% (inactive)
C[C@H]1CCCC(=O)CCC/C=C/c2cc(O)cc(O)c2C(=O)O1,0% (inactive),98.5,16% (active),98.5% (inactive),–,38.4% (active),-57.4% (inactive),95.8,38.4,-3.47% (inactive),1.15% (inactive),-12.9% (inactive),-14.8% (inactive),-6.31% (inactive),65.3% (inactive),66.5% (inactive),2.21% (inactive),4.86% (inactive)
COc1ccc(C2SCC(=O)Nc3c2c(=O)[nH]n3C2CCCCCC2)cc1OC (centres undefined),6% (inactive),124,89% (inactive),124% (inactive),105% (inactive),91.3% (inactive),7.54% (inactive),83.8,91.3,-5.6% (inactive),4.1% (inactive),-18.6% (inactive),-6.19% (inactive),-4.42% (inactive),92.4% (inactive),–,0.915% (inactive),1.3% (inactive)
CN1CSC(=S)N(C)C1,–,–,–,–,–,–,–,–,–,–,–,51.5% (active),63.5% (active),-7.69% (inactive),13.9% (active),19.6% (active),-0.745% (inactive),-1.87% (inactive)
Cc1cccc(-n2c(-c3ccco3)nc3ccccc3c2=O)n1,0% (inactive),105,98.5% (inactive),105% (inactive),111% (inactive),87.9% (inactive),-2.13% (inactive),90,87.9,-0.54% (inactive),49.3% (active),-16.8% (inactive),-15.7% (inactive),0.12% (inactive),108% (inactive),99.7% (inactive),0.505% (inactive),0.8% (inactive)
COc1ccc(CN2CC3CC(C2)c2cccc(=O)n2C3)cc1OC (centres undefined),–,–,–,–,–,–,–,–,–,–,–,-11.4% (inactive),-6.36% (inactive),-1.47% (inactive),93.2% (inactive),93.7% (inactive),2.04% (inactive),1.09% (inactive)
COc1ccc(OC)c(N2C(=O)NC(=O)C(CCc3ccncc3)(CCc3ccncc3)C2=O)c1,0% (inactive),105,112% (inactive),105% (inactive),91% (inactive),82.8% (inactive),-8.92% (inactive),91.7,82.8,0.79% (inactive),11.3% (inactive),-15.9% (inactive),-9.8% (inactive),-1.85% (inactive),94.8% (inactive),94.2% (inactive),2.2% (inactive),0.12% (inactive)
COC(=NC1CCCC1)C(O)c1c[nH]c2ccccc12 (centres undefined),0% (inactive),101,103% (inactive),101% (inactive),102% (inactive),108% (inactive),1.98% (inactive),106,108,-0.82% (inactive),-4.44% (inactive),-12.2% (inactive),-12.5% (inactive),-4.16% (inactive),–,81.2% (inactive),0.825% (inactive),0.62% (inactive)
CC(=O)Nc1ccc(OC(=O)c2ccccc2N)cc1,0% (inactive),100,118% (inactive),100% (inactive),93.5% (inactive),99.3% (inactive),9.29% (inactive),90.1,99.3,-0.13% (inactive),-9.5% (inactive),-7.19% (inactive),-9.05% (inactive),1.42% (inactive),107% (inactive),102% (inactive),1.02% (inactive),0.27% (inactive)
c1ccc(C2NCc3ccccc3-n3cccc32)cc1 (centres undefined),0% (inactive),86,93.5% (inactive),86% (inactive),104% (inactive),84.2% (inactive),5.83% (inactive),78.4,84.2,-4.53% (inactive),1.67% (inactive),-19% (inactive),-22.7% (inactive),-3.44% (inactive),68.2% (inactive),78.5% (inactive),2.53% (inactive),2.46% (inactive)
CC1(C)Cc2c(sc3c2C(=O)NC(c2cccnc2)N3)CO1 (centres undefined),7% (inactive),113,83.5% (inactive),113% (inactive),102% (inactive),98.5% (inactive),12.8% (inactive),85.7,98.5,-3.47% (inactive),1.48% (inactive),-16.3% (inactive),11.8% (inactive),-2.97% (inactive),107% (inactive),–,1.58% (inactive),5.15% (inactive)
O=C(NC1(C(F)(F)F)Oc2ccccc2O1)N1CCC2(CC1)OCCO2,–,–,–,–,–,–,–,–,–,–,–,-4.29% (inactive),1.45% (inactive),-5.11% (inactive),51.5% (inactive),79.8% (inactive),0.465% (inactive),0.45% (inactive)
c1ccc2sc(C3CCCNC3)nc2c1 (centres undefined),–,–,–,–,–,–,–,–,–,–,–,-10.6% (inactive),-19.7% (inactive),-1.16% (inactive),97.6% (inactive),97.4% (inactive),2.33% (inactive),0.56% (inactive)
Cc1cc(C)n2c(Br)c(CN3CC4CC(C3)c3cccc(=O)n3C4)nc2n1 (centres undefined),–,–,–,–,–,–,–,–,–,–,–,-3.02% (inactive),-5.3% (inactive),-2.43% (inactive),90.9% (inactive),105% (inactive),1.09% (inactive),-0.1% (inactive)
O=c1cccc2n1CC1CC2CN(c2ncnc3c2cnn3-c2ccccc2)C1 (centres undefined),–,–,–,–,–,–,–,–,–,–,–,-14.6% (inactive),-18.5% (inactive),-1.4% (inactive),101% (inactive),101% (inactive),1.7% (inactive),1.58% (inactive)
O=c1cccc2n1CC1CC2CN(C(c2cccc(F)c2)c2sc3ncnn3c2O)C1 (centres undefined),–,–,–,–,–,–,–,–,–,–,–,-2.99% (inactive),-4.42% (inactive),-0.98% (inactive),105% (inactive),111% (inactive),2.02% (inactive),-0.21% (inactive)
Cn1cc(C(=O)c2ccccc2)c2ccccc21,–,–,–,–,–,–,–,–,–,–,–,-1.98% (inactive),0.835% (inactive),-1.92% (inactive),80.8% (inactive),87.1% (inactive),0.46% (inactive),-3.38% (inactive)
CC(C)CC1C(C#N)=C(N)Oc2c1c(=O)oc1ccccc21 (centres undefined),–,–,–,–,–,–,–,–,–,–,–,-12.7% (inactive),-16.4% (inactive),-0.17% (inactive),102% (inactive),99.8% (inactive),1.71% (inactive),8.07% (inactive)
C=Cn1ccnc1P(=S)(c1cc(N(CC)CC)ns1)c1nccn1C=C,–,–,–,–,–,–,–,–,–,–,–,-0.585% (inactive),21.8% (inactive),-0.61% (inactive),92.1% (inactive),90.5% (inactive),1.49% (inactive),2.27% (inactive)
